These results are taken from PubChem BioAssay AID1835 (Johns Hopkins Ion Channel Center, 2009).

The whole screen tested about 2,400 compounds, of which about 750 (31%) were called active. This is one part of the list. A number with no mark means an inactive call.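 How the source made its calls: active means median signal gain over dofetilide-blocked control wells reaching their mean plus 3 SD, so readout 1 at least 0; inactive means the rest.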

Sequence of Voltage-gated inwardly rectifying potassium channel KCNH2 (Homo sapiens) (Q12809 whole entry, looked up): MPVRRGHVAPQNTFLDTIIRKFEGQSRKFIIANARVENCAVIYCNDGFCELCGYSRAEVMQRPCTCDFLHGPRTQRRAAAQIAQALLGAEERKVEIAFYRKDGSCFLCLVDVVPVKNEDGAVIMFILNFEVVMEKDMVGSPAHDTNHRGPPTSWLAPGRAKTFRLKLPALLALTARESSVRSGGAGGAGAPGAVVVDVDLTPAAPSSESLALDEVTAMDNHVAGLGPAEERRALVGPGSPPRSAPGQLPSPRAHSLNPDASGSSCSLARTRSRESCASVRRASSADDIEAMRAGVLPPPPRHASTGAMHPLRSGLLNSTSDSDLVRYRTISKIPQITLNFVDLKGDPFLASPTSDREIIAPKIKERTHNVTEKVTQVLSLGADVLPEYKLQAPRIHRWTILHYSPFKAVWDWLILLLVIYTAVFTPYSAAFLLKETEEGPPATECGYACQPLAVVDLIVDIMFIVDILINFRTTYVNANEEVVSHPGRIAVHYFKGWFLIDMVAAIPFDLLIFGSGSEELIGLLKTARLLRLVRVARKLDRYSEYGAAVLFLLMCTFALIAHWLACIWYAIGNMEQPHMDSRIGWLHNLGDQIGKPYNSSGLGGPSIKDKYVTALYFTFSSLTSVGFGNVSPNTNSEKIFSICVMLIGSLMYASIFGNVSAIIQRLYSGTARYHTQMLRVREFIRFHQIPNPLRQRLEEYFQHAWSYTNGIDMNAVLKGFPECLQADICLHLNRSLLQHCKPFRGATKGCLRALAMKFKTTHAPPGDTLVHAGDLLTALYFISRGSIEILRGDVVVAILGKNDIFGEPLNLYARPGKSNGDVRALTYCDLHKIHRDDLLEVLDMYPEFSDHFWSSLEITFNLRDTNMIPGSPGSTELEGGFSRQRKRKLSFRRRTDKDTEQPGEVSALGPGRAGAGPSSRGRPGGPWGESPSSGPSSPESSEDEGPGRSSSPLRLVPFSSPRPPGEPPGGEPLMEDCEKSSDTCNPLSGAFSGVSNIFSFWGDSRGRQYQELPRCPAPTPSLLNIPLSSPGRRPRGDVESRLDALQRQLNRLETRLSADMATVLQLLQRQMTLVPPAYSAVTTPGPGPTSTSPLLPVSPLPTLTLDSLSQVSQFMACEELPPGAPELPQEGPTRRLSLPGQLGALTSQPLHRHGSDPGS

This test addresses Voltage-gated inwardly rectifying potassium channel KCNH2 (Homo sapiens) (UniProt Q12809). The experiment in a line: modulators restoring hERG flux under dofetilide – cell-based, thallium flux, duplicate retest, dofetilide IC70, confirmation (AID 1835). The conditions noted are these: hERG cell line, FluxOR thallium flux, dofetilide-blocked; at 10 µM; hits give high values. (hERG is a cardiac potassium channel; its block is linked to QT prolongation.)
For the compound `O=C(CCc1ccccc1)Nc1nccs1`, the activity increase over dofetilide control, less the hit threshold is -12%. Take `CC1CCc2sc(-c3n[nH]c(=S)o3)cc2C1` (configuration not stated): the activity increase over dofetilide control, less the hit threshold is 9% (active). For the compound `COc1cc(/C=N/NC(=O)NC2CCCCC2)ccc1O`, the activity increase over dofetilide control, less the hit threshold is -20%. The result for `Cc1ccc(N=Cc2cc(Cl)cc(Cl)c2O)nc1` reads 3% (active). The result for `CCC(=O)Nc1cc(-c2nnc(OC)c3ccccc23)ccc1N1CCOCC1` reads -1%; that for `O=C(NC(=S)Nc1ccccc1Cl)c1ccco1`, 18% (active). As to `O=C(N/N=C/C(Cl)=C/c1ccc([N+](=O)[O-])cc1)C(=O)Nc1ccc(C(=O)O)cc1`, the activity increase over dofetilide control, less the hit threshold was -13%.

Turning to `CCOC(=O)C1=C(C)NC(=O)NC1c1cccc(OC)c1OCc1ccccc1Cl` (configuration not stated), the activity increase over dofetilide control, less the hit threshold was -11%. Turning to `O=C(CNC(=O)c1ccccc1)NCc1ccc(Cl)cc1`, the activity increase over dofetilide control, less the hit threshold was -8%.

Take `COc1ccc2nc(/N=C/c3c(C)[nH]n(-c4ccc(C)cc4C)c3=O)sc2c1`: the activity increase over dofetilide control, less the hit threshold is 88% (active). The figure for `CCc1nnc(NC(=O)CSc2nc(-c3ccccc3)cc(-c3ccc(OC)cc3)c2C#N)s1` is 11% (active); for `Cc1nonc1OCCNc1ccc([N+](=O)[O-])cc1` it is -2%; for `CC(C)(C)c1ccc(C(=O)NC(=S)Nc2nc3c(s2)CCCC3)cc1` it is 13% (active). The result for `O=[N+]([O-])c1cccc(NC(=S)Nc2nc(-c3ccccc3Cl)cs2)c1` reads -7%. The result for `O=C(O)c1ccc(N=NNc2cccc([N+](=O)[O-])c2)cc1` reads -2%; that for `COc1ccc(NC(=O)N2CCN(c3ccc([N+](=O)[O-])cc3)CC2)cc1OC`, -14%.

Turning to `Cc1ccc(C(=O)n2c(-c3ccccc3)cnc2SCC(=O)Nc2ccc(C)cc2C)cc1`, the activity increase over dofetilide control, less the hit threshold was -8%.

With `O=C(NC(=S)N1CCCc2ccccc21)c1ccccc1`, the activity increase over dofetilide control, less the hit threshold was -18%. The figure for `COCC(=O)N(Cc1ccco1)c1nnc(C2CCOC2)s1` (configuration not stated) is -19%; for `CC(C)CN(C(=O)COC(=O)CNC(=O)c1ccccc1F)c1c(N)n(Cc2ccccc2)c(=O)[nH]c1=O` it is -11%; for `COc1cc(S(=O)(=O)NCC2COCCO2)ccc1-n1cnnn1` (configuration not stated) it is -17%. The figure for `NS(=O)(=O)c1ccc(NC(=S)NCc2cccs2)cc1` is -9%; for `COc1cc(C2C(C#N)=C(N)Oc3c2ccc2ccccc32)ccc1OCC(=O)Nc1ccc(C)cc1` (configuration not stated) it is -19%. Consider `COc1ccc(Cl)cc1C(=O)NNC(=S)NC(=O)/C=C/c1ccco1`, for which the activity increase over dofetilide control, less the hit threshold is -4%.

In the case of `O=C1NC(=S)S/C1=C\c1ccc2ccccc2c1`, the activity increase over dofetilide control, less the hit threshold is 28% (active). The figure for `CC(=O)Nc1ccc2nc(NC(=O)c3ccc([N+](=O)[O-])o3)sc2c1` is 5% (active). As to `Cc1c(C(=O)NN2CCN(C)CC2)cccc1[N+](=O)[O-]`, the activity increase over dofetilide control, less the hit threshold is -16%. Consider `Cc1nnc(N2C(=O)C(=O)/C(=C(\O)c3ccc4c(c3)CC(C)O4)C2c2ccccc2)s1` (configuration not stated), for which the activity increase over dofetilide control, less the hit threshold is -7%. The result for `COc1ccc(S(=O)(=O)N(CCc2ccccc2)CC(=O)O)cc1` reads -12%. The figure for `COc1cccc(OCC(=O)NNC(=O)C(=O)Nc2cccc(C)c2)c1` is 50% (active); for `CCCCOC(=S)NC(=O)c1sc2ccccc2c1Cl` it is 86% (active); for `C=CCN(CC=C)C(=S)NC(=O)c1ccc(C)c(Br)c1` it is 100% (active). The figure for `CC(/C=C1\SC(=S)N(c2ccc(C(=O)O)cc2)C1=O)=C\c1ccccc1` is -15%; for `CCCSc1cc(NCCOC(C)=O)c([N+](=O)[O-])c2nonc12` it is -13%; for `CCC(C)n1c(=S)[nH]c2ccccc2c1=O` (configuration not stated) it is 14% (active).

With `CC(C)(C)c1cc(-c2n[nH]c(=S)n2-c2ccccc2F)n[nH]1`, the activity increase over dofetilide control, less the hit threshold was 7% (active). For `CC1CN(S(=O)(=O)c2ccc(-c3nc4ccccc4s3)cc2)CC(C)O1` (configuration not stated), the activity increase over dofetilide control, less the hit threshold is 7% (active).

In the case of `CN(C)S(=O)(=O)c1cc(NC2CC(=O)N(c3ccc(F)cc3)C2=O)ccc1Cl` (configuration not stated), the activity increase over dofetilide control, less the hit threshold was -2%. For the compound `COc1cccc(OC)c1C(=O)NC(=S)N1CCN(c2ccc(C(F)(F)F)cc2[N+](=O)[O-])CC1`, the activity increase over dofetilide control, less the hit threshold was 6% (active). The figure for `COc1cc(Br)cc(C=Nc2cccc(C(F)(F)F)c2)c1O` is -14%; for `NC(=O)c1cccnc1Nc1cccc([N+](=O)[O-])c1` it is 10% (active); for `COc1ccc2nc(/N=C/c3c(C)[nH]n(-c4ccc(C)cc4)c3=O)sc2c1` it is 62% (active). The figure for `CC(=O)C1C(=O)c2c(cccc2[N+](=O)[O-])C1=Nc1ccccc1C` (configuration not stated) is -20%; for `CCn1nnnc1SCC(=O)N1c2ccccc2Sc2ccccc21` it is -17%. The figure for `O=C(CCc1ccc(S(=O)(=O)N2CCCCC2)cc1)c1nnc(-c2ccccc2)o1` is -14%; for `CC(C)C(=O)Nc1ccc2c(c1)Cc1cc(NC(=O)C(C)C)ccc1-2` it is -3%; for `O=C(N1CCOCC1)N1CCC(c2nc(-c3ccc(S(=O)(=O)N4CCOCC4)cc3)no2)CC1` it is -12%. Take `O=C(Nc1cc(Cl)ccc1O)C1CC(c2ccccc2Cl)=NO1` (configuration not stated): the activity increase over dofetilide control, less the hit threshold is -1%. The figure for `Cc1cc(O)c(/C=N/OCc2ccc(Cl)cc2Cl)c(=O)o1` is -4%; for `O=C1N2CCSC2=NC1(NS(=O)(=O)c1ccccc1)C(F)(F)F` (configuration not stated) it is 5% (active); for `CCOC(=O)c1sc2nc(C)nc(SCC(=O)N(C)C3CCS(=O)(=O)C3)c2c1C` (configuration not stated) it is -6%. The figure for `O=C(CSc1nc2cc(Cl)ccc2s1)c1cc2ccccc2o1` is 2% (active).
